Assay outcomes (PubChem)
A selection: hits, their analogues and other compounds. The true share with any hit is near 18%.
TDP1 cell CPT: growth inhibition of DT40 Tdp1-/-;hTDP1 cells with camptothecin (screen for TDP1 inhibitors). chicken DT40 Tdp1-/-;hTDP1 cells + 20 nM CPT, ATP luminescence, 48 h. Potency, µM (highest dose often 46.2 µM), for the others: at the highest dose activity change, negative = growth inhibition, actives largely listed as inhibitors. 420,000 tested, 12% active; further: nearly all actives have a fitted effect of over 55% in size
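Chicken DT40 Tdp1-/- cells stably complemented with human TDP1 were seeded at 400 cells/well in medium containing 20 nM camptothecin, exposed to pin-transferred compounds, and grown at 37 °C for at least 48 hr. Viability was read as ATP luminescence.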
TDP1 cell noCPT: qHTS for Inhibitors of human tyrosyl-DNA phosphodiesterase 1 (TDP1): qHTS in cells in absence of CPT; DT40 Tdp1-/- hTDP1 cells, no CPT, ATP luminescence, 48 h; Potency, µM (series often up to 46.2 µM), for the others: at the top dose activity change, negative = growth inhibition, actives largely listed as inhibitors; AID 686978, 2013; 420,000 tested, 15% active; further: nearly all actives have a fitted effect of over 55% in size
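Growth of hTDP1-complemented DT40 Tdp1-knockout cells is measured by ATP luminescence after at least 48 hr compound exposure at 37 °C, with DMSO substituting for the 20 nM CPT used in the parallel screen.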
PLK1 PBD inh: blocks phosphopeptide binding to human PLK1 polo-box domain. Plk1 PBD binding of FITC phosphopeptide, fluorescence polarization. 360,000 tested, 2.8% active. AID 720504. Potency, µM, inactives show max response, negative = inhibition, hits mostly inhibitors; further: series mostly up to about 57 µM; nearly all actives have a fitted effect of over 65% in size
Target sequence (P53350 whole entry, looked up, the tested form may be a part): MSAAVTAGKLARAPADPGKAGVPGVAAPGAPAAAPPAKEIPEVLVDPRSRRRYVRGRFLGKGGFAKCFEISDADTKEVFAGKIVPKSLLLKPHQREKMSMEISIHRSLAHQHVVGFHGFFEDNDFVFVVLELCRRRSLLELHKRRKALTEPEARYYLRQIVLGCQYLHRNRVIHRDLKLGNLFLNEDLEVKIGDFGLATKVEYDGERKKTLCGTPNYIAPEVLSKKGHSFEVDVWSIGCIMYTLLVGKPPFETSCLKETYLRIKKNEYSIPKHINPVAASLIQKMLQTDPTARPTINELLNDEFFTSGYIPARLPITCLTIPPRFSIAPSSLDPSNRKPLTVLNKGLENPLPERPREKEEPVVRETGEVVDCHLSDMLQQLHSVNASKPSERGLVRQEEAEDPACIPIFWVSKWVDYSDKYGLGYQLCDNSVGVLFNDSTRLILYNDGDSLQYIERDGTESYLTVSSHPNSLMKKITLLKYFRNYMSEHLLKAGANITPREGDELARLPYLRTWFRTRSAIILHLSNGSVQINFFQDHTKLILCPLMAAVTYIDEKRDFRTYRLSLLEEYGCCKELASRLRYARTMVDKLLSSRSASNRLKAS
VDR inhibitor: blocks the human vitamin D receptor; P11473; 400,000 tested, 0.93% active; Potency, µM, for inactives: max response, negative = inhibition, actives largely listed as inhibitors; VDR-SRC2-3 peptide fluorescence polarization, 2 h
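VDR–SRC2-3 interaction, FP format. Cmpds 23 nl via pintool, brief spin, 2 h ambient incubation.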
GCN5L2 inh: blocks human GCN5L2 histone acetyltransferase. AID 504327. Q92830. GCN5L2 HAT assay, ThioGlo1 CoA-SH fluorescence. 390,000 tested, 0.21% active. Potency, µM (series often up to 58.9 µM), for inactives: at the top dose activity change, negative = inhibition, usual class: inhibitors
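qHTS, 1536-well. 20nM enzyme, pH 7.5 HEPES/EDTA/Tween-20 buffer; 15 min compound preinc., RT. Start: 75uM H3(1-25), 70uM AcCoA, 50uM ThioGlo1. Read Ex340/Em540 at t=0 (autofluorescence flag) and t=20 min.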
TDP1 inh: blocks human tyrosyl-DNA phosphodiesterase 1; AID 485290; Q9NUW8; 350,000 tested, 0.28% active; recombinant TDP1, AlphaScreen DNA substrate cleavage; Potency, µM (titrated, usually from 130 µM), for inactives: at the top dose activity change, negative = inhibition, hits mostly inhibitors; further: nearly all actives have a fitted effect of over 40% in size
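AlphaScreen read-out: signal falls as enzyme removes the 3' tyrosine-FITC from a 5'-biotinylated DNA oligo (15 nM, 5 min, RT). Enzyme was E. coli-made recombinant Tdp1 at 1 nM, exposed to compound for 15 min beforehand; beads 10 ug/ml, 10 min.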
Numbers without * were called inactive; [ ] = dose if it differs, or a comment. The call rests on the fitted dose curve; in most records, active means well fitted curve in the direction sought with a large enough effect; inconclusive means small, poorly fitted or top-dose-only effect, or another doubt; inactive means no such curve, though single readings can be large; an effect the other way counts as inactive or inconclusive. On the % scale 0 is the no-effect control and ±100 the full control effect; potency means the concentration at half of the fitted maximal effect.

Results for COC(=O)c1sccc1S(=O)(=O)N1CCN(c2ccc(Cl)cc2)CC1 ?
TDP1 cell CPT: inconclusive; TDP1 cell noCPT: inconclusive; VDR inhibitor: -7%; GCN5L2 inh: 0%; TDP1 inh: 7%

Results for O=C(CCc1nc2cccnc2n1Cc1cccs1)Nc1cccc(Cl)c1 ?
TDP1 cell CPT: 16µM*; TDP1 cell noCPT: inconclusive; VDR inhibitor: -17%; GCN5L2 inh: 1%; TDP1 inh: 1%

How did O=C(Nc1ccccn1)c1cc(-c2cccnc2)nc2ccc(Br)cc12 do in these assays?
TDP1 cell CPT: inconclusive; TDP1 cell noCPT: inconclusive; PLK1 PBD inh: -6%; VDR inhibitor: -27%; GCN5L2 inh: 11%; TDP1 inh: 0%

What do the screens show for `Cc1c(Cl)cccc1NC(=O)CSc1nnnn1C`?
TDP1 cell CPT: 6%; TDP1 cell noCPT: inconclusive; PLK1 PBD inh: 1%; VDR inhibitor: -20%; GCN5L2 inh: 0%; TDP1 inh: 0%

Results for O=C1C(=O)N(CCN2CCOCC2)C(c2ccccn2)/C1=C(/O)c1ccc(F)cc1 (configuration not stated) ?
TDP1 cell CPT: inconclusive; TDP1 cell noCPT: 23µM*; PLK1 PBD inh: 11µM*; VDR inhibitor: -9%; GCN5L2 inh: -5%; TDP1 inh: 4%

Results for CN1CCN(C(=O)/C=C/c2ccc([N+](=O)[O-])o2)CC1 ?
TDP1 cell CPT: 9.2µM*; TDP1 cell noCPT: 15µM*; PLK1 PBD inh: 4%; VDR inhibitor: -7%; GCN5L2 inh: -5%

What do the screens show for `COC(=O)c1c(NC(=O)c2nc(SCc3ccc(C)cc3)ncc2Cl)sc2c1CCCC2`?
TDP1 cell CPT: -8%; TDP1 cell noCPT: -9%; VDR inhibitor: 2%; GCN5L2 inh: 1%; TDP1 inh: -2%

Results for Cn1cc(CN2CCC(CO)(CCCc3ccccc3)CC2)c(-c2ccccc2)n1 ?
TDP1 cell CPT: 16µM*; TDP1 cell noCPT: inconclusive; PLK1 PBD inh: 3%; VDR inhibitor: -8%; GCN5L2 inh: -2%

What do the screens show for `O=[N+]([O-])c1cccc(COc2ccccc2CN2CCCC2)c1`?
TDP1 cell CPT: -22%; TDP1 cell noCPT: -24%; PLK1 PBD inh: -5%; VDR inhibitor: 1%

Results for CC(C)CC1NC(=O)c2cc3ccccc3cc2-n2c1nc1ccc(Cl)cc1c2=O (configuration not stated) ?
TDP1 cell CPT: inconclusive; TDP1 cell noCPT: inconclusive; PLK1 PBD inh: -5%

What do the screens show for `CCCCCC(O)C=CC1C(O)CC(O)C1CC=CCCCC(=O)O` (configuration not stated)?
TDP1 cell CPT: 3%; TDP1 cell noCPT: 7%; PLK1 PBD inh: 1%

What do the screens show for `Cc1ccc(S(=O)(=O)N2CCOCC2)cc1NC(=O)CNCC1CCCCC1`?
TDP1 cell CPT: inconclusive; TDP1 cell noCPT: inconclusive; PLK1 PBD inh: 0%; VDR inhibitor: -24%; GCN5L2 inh: 2%; TDP1 inh: 0%

How did O=C(NC1CCCCC1)C1CC(=O)N(CCc2ccc(F)cc2)C1 (configuration not stated) do in these assays?
TDP1 cell CPT: -5%; TDP1 cell noCPT: -1%; PLK1 PBD inh: -14%; VDR inhibitor: 0%; GCN5L2 inh: -8%; TDP1 inh: 0%

How did N#CCCn1c(=O)c(-c2ccc(F)cc2)nc2cnc(N3CCNCC3)nc21 do in these assays?
TDP1 cell CPT: inconclusive; TDP1 cell noCPT: 21µM*; VDR inhibitor: -2%; GCN5L2 inh: -18%

How did O=C(NC1(C(F)(F)F)C(=O)Nc2c1c(=O)[nH]c(=O)n2-c1ccc(Cl)cc1)c1ccccc1F (configuration not stated) do in these assays?
TDP1 cell CPT: -15%; TDP1 cell noCPT: -17%; VDR inhibitor: 8%; GCN5L2 inh: 1%; TDP1 inh: 12%

Results for CCCCC[n+]1cccc2c3ccccc3ccc21 ?
TDP1 cell CPT: 0.52µM*; TDP1 cell noCPT: 0.0073µM*; PLK1 PBD inh: 0%; VDR inhibitor: 3%; GCN5L2 inh: -1%; TDP1 inh: 13%

How did CN(c1cccc(F)c1)c1cc2c(c3c1ccn3C)C1CCC2O1 (configuration not stated) do in these assays?
TDP1 cell CPT: 16µM*; TDP1 cell noCPT: 16µM*; PLK1 PBD inh: -9%

What do the screens show for `CCCCC(=O)N(c1ccc2oc(C)c(C(C)=O)c2c1)S(=O)(=O)c1ccc(F)cc1C`?
TDP1 cell CPT: 15µM*; TDP1 cell noCPT: 10µM*; VDR inhibitor: 11%; GCN5L2 inh: 1%; TDP1 inh: 0%

How did O=c1cnnc(Nc2cccc(C(F)(F)F)c2)[nH]1 do in these assays?
TDP1 cell CPT: -5%; TDP1 cell noCPT: -2%; PLK1 PBD inh: -15%; VDR inhibitor: 2%; GCN5L2 inh: -2%; TDP1 inh: 5%

How did CC1(C)CC(=O)C=C(NCC(O)c2ccccc2)C1 (configuration not stated) do in these assays?
TDP1 cell CPT: 4%; TDP1 cell noCPT: inconclusive; PLK1 PBD inh: -17%; VDR inhibitor: -18%; GCN5L2 inh: -8%

What do the screens show for `COc1ccc(/C=C\c2onc(C)c2S(=O)(=O)N2CCC(C(=O)Nc3ccc(F)cc3F)CC2)cc1`?
TDP1 cell CPT: -9%; TDP1 cell noCPT: -15%; VDR inhibitor: -11%; GCN5L2 inh: 0%; TDP1 inh: -2%

What do the screens show for `O=C(NCC(=O)N(c1cccnc1)C(C(=O)NC1CCCC1)c1ccccc1F)c1ccco1` (configuration not stated)?
TDP1 cell CPT: -13%; TDP1 cell noCPT: -27%; PLK1 PBD inh: -8%; VDR inhibitor: -23%; GCN5L2 inh: -3%

Results for Oc1ccc(Nc2nc(NCC3CCCO3)c3ccccc3n2)cc1 (configuration not stated) ?
TDP1 cell CPT: 23µM*; TDP1 cell noCPT: 16µM*; PLK1 PBD inh: 5%; VDR inhibitor: -18%; GCN5L2 inh: 1%; TDP1 inh: 2%

What do the screens show for `O=C(O)c1ccc(COc2ccccc2/C=C2\NC(=O)N(Cc3ccc(F)cc3)C2=O)cc1`?
TDP1 cell CPT: 1%; TDP1 cell noCPT: inconclusive; PLK1 PBD inh: 67µM*; VDR inhibitor: -4%; GCN5L2 inh: -11%; TDP1 inh: -5%
